Data on 13 compounds can be found in PubChem BioAssay (NCI).

Molecules are shown by their SMILES. Compounds without any hit were thinned out: in the full panel of roughly 83,000, 20% have a hit.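 Values shown are percent growth following 48 h exposure of cells in 96-well plates to a single concentration of compound; below 10 was considered active.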 Calls of active or inactive are those of the source.

Test in all cases: NCI-60 one-dose screen, 48 h (100 = growth as untreated, 0 = no growth, -100 = all killed)
The test system of assay [1] is HT29 colon. The conditions noted are these: 10 µM unless noted.
In assay [2] the test system is SNB-75 CNS. The conditions noted are these: 10 µM unless noted.
Assay [3] relates to PC-3 prostate. The conditions noted are these: 10 µM unless noted.
For assay [4], the system named is SK-MEL-5 melanoma. Conditions: 10 µM unless noted.
Assay [5] relates to UACC-62 melanoma. The conditions noted are these: 10 µM unless noted.
Assay [6] has as its system LOX IMVI melanoma. Conditions: 10 µM unless noted.
The test system of assay [7] is SK-MEL-28 melanoma. The conditions noted are these: 10 µM.
For assay [8], the system named is SK-MEL-2 melanoma. Conditions: 10 µM unless noted.
For assay [9], the system named is SN12C renal. Conditions: 10 µM unless noted.
Assay [10] relates to UO-31 renal. The conditions noted are these: 10 µM unless noted.
Assay [11] concerns TK-10 renal. The conditions noted are these: 10 µM unless noted.
Assay [12] deals with ACHN renal. The conditions noted are these: 10 µM unless noted.
In assay [13] the test system is CAKI-1 renal. The conditions noted are these: 10 µM unless noted.
Assay [14] concerns A498 renal. Conditions: 10 µM unless noted.
In assay [15] the test system is CCRF-CEM leukemia. The conditions noted are these: 10 µM unless noted.
Assay [16] concerns MOLT-4 leukemia. Conditions: 10 µM unless noted.
In assay [17] the test system is SR leukemia. Conditions: 10 µM unless noted.
The test system of assay [18] is SNB-19 CNS. The conditions noted are these: 10 µM unless noted.
For assay [19], the system named is U251 CNS. Conditions: 10 µM unless noted.
In assay [20] the test system is EKVX NSCLC. Conditions: 10 µM unless noted.

With `COc1ccc(Cn2c(Br)c3c(c2-c2cc(OC)c(OC)c(OC)c2)CCc2sc(NC(=O)c4ccc(OC)cc4)nc2-3)cc1`, the growth in assay [1] is 101% (inactive); in assay [2], 82.4% (inactive); in assay [3] it was 84.2% (inactive); in assay [4], 86.7% (inactive); in [5] it was 94.9% (inactive); in [6] it was 92.5% (inactive). In addition, the growth in assay [7] was 105% (inactive); in [8], 96.7% (inactive); in assay [9] it was 85% (inactive); in assay [10], 47.4% (inactive); in assay [11], 110% (inactive); in [12] it was 97.5% (inactive). Also, the growth is 78% (inactive) in assay [13]; 86.7% (inactive) in [14]; 79% (inactive) in assay [15]; 75.7% (inactive) in [16]; 76.2% (inactive) in [17].

As to `CC(C)Cn1c2c(c(=S)[nH]c1=O)CCC2`, the growth was 111% (inactive) in [1]; 97.6% (inactive) in [18]; 102% (inactive) in assay [19]; 104% (inactive) in assay [3]; 96.1% (inactive) in assay [5]; 118% (inactive) in [7]. The growth in [8] is 98.2% (inactive); in assay [20], 102% (inactive); in [9], 97.6% (inactive); in [11], 102% (inactive); in [12], 103% (inactive); in [13], 89.1% (inactive). In addition, the growth in assay [15] was 99.3% (inactive); in assay [16] it was 108% (inactive); in assay [17], 106% (inactive).

Turning to `CCCN1C(=O)N(CCC)C2C1NN=c1s/c(=C3\C(=O)N(C(C)C)c4ccccc43)c(=O)n12` (stereo not drawn), the growth was 18.8% (inactive) in assay [1]; 47.9% (inactive) in [18]; 48.4% (inactive) in assay [19]; 35.8% (inactive) in [3]; 31.5% (inactive) in [5]; 41.1% (inactive) in assay [6]. The growth in assay [7] was 60.7% (inactive); in assay [8], 49.4% (inactive); in assay [20], 51% (inactive); in assay [9], 65.9% (inactive); in [10], 30.9% (inactive); in assay [11], 78.9% (inactive). Further, the growth in assay [12] is 23.4% (inactive); in [13] it was 31.7% (inactive); in assay [15] it was 45.8% (inactive); in [16], 46.3% (inactive); in assay [17], 7.97% (active).

Turning to `COc1ccc(CCN2C(=O)CCSC2=S)cc1`, the growth in assay [1] was 18% (inactive); in assay [2], 54.1% (inactive); in assay [19], 92.2% (inactive); in [4], 94.1% (inactive); in assay [5], 77.1% (inactive); in [6], 8% (active). Moreover, the growth in assay [7] was 77.7% (inactive); in assay [8], 85.4% (inactive); in assay [20] it was 101% (inactive); in assay [9], 46.4% (inactive); in assay [10] it was 59.9% (inactive); in [12] it was 42.3% (inactive). Besides, the growth is 44.8% (inactive) in [13]; 82.9% (inactive) in assay [14]; 30% (inactive) in assay [15]; 64.1% (inactive) in assay [16]; 18.1% (inactive) in [17].

`CN1C(=O)N(C)C2(c3ccccc3)n3c(s/c(=C\c4ccccc4)c3=O)=NNC12c1ccccc1` (stereo not drawn): the growth was 95.5% (inactive) in [1]; 98% (inactive) in [18]; 96.4% (inactive) in assay [19]; 74.2% (inactive) in assay [3]; 81.2% (inactive) in assay [5]; 86.2% (inactive) in assay [6]. The growth was 101% (inactive) in assay [7]; 99.7% (inactive) in assay [8]; 76.1% (inactive) in [20]; 91.3% (inactive) in assay [9]; 74.9% (inactive) in assay [10]; 116% (inactive) in assay [11]. Further, the growth in assay [12] is 95% (inactive); in [13], 84.5% (inactive); in [15], 92.2% (inactive); in assay [16] it was 83% (inactive); in [17], 71.9% (inactive).

Regarding `C=CCN1C(=O)/C(=c2\sc3n(c2=O)NC2C(N=3)N(CC)C(=O)N2CC)c2ccccc21` (stereo not drawn), the growth was 19.9% (inactive) in assay [1]; 44.5% (inactive) in assay [18]; 45.8% (inactive) in assay [19]; 30.5% (inactive) in assay [3]; 35.5% (inactive) in assay [5]; 47.7% (inactive) in [6]. The growth was 59.9% (inactive) in [7]; 65.9% (inactive) in [8]; 49.2% (inactive) in [20]; 56.7% (inactive) in [9]; 56% (inactive) in [10]; 101% (inactive) in [11]. In addition, the growth in assay [12] is 52.9% (inactive); in assay [13], 42.3% (inactive); in assay [15], 24.4% (inactive); in assay [16], 36.4% (inactive).

`C=C[C@@H]1CCC/C=C/[C@@H]2C[C@H](O)C[C@H]2[C@H](O)/C=C/C(=O)O1`: the growth in assay [2] was 33.8% (inactive); in assay [18] it was 33.4% (inactive); in [19], 25.3% (inactive); in assay [3], 30.3% (inactive); in assay [4] it was -90.1% (active); in [5] it was 22.1% (inactive). Also, the growth in assay [6] was -63.6% (active); in assay [7] it was 6.18% (active); in assay [8], -1.5% (active); in [20] it was 16.9% (inactive); in assay [9] it was 13.3% (inactive); in assay [10], 6.14% (active). In addition, the growth is 15.5% (inactive) in [11]; 10.4% (inactive) in assay [13]; -17.9% (active) in assay [14]; 12.6% (inactive) in assay [15]; -9.66% (active) in [16]; -15.1% (active) in assay [17].

As for `COc1ccc(/C=c2\sc3n(c2=O)NC2C(N=3)N(C)C(=O)N2C)cc1` (stereo not drawn), the growth is 103% (inactive) in assay [1]; 94.1% (inactive) in assay [18]; 101% (inactive) in [19]; 95.6% (inactive) in assay [3]; 89.1% (inactive) in assay [5]; 92.8% (inactive) in [6]. Moreover, the growth in assay [7] was 104% (inactive); in assay [8] it was 103% (inactive); in [20] it was 98.4% (inactive); in assay [9] it was 101% (inactive); in assay [11], 112% (inactive); in [12], 105% (inactive). Further, the growth is 85% (inactive) in assay [13], 95.7% (inactive) in assay [15], 102% (inactive) in [16] and 86.8% (inactive) in assay [17].

As for `COc1ccc(-c2cn[nH]c2-c2ccc(OC)c(O)c2)cc1`, the growth in assay [1] is 94.3% (inactive); in assay [2] it was 87.6% (inactive); in [19], 63.1% (inactive); in assay [3], 84% (inactive); in [5], 66% (inactive); in [6], 59.5% (inactive). The growth in [7] was 89.1% (inactive); in [8], 42% (inactive); in [20], 84.9% (inactive); in assay [9] it was 91.3% (inactive); in assay [11], 88.6% (inactive); in assay [12] it was 92.2% (inactive). Besides, the growth in [13] is 75% (inactive); in assay [14] it was 59% (inactive); in assay [15] it was 71.9% (inactive); in assay [16], 67.4% (inactive); in [17] it was 33.7% (inactive).

Consider `CN1C(=O)N(C)C2C1NN=c1s/c(=C\c3ccc([N+](=O)[O-])cc3)c(=O)n12` (stereo not drawn), for which the growth was 25.9% (inactive) in assay [1]; 54% (inactive) in [18]; 69.8% (inactive) in assay [19]; 45.8% (inactive) in [3]; 39.4% (inactive) in assay [5]; 51.3% (inactive) in assay [6]. In addition, the growth in assay [7] is 76.9% (inactive); in assay [8] it was 64.6% (inactive); in assay [20], 87.5% (inactive); in assay [9], 88.7% (inactive); in assay [10], 63.5% (inactive); in [11] it was 95.2% (inactive). For the same compound, the growth in assay [12] was 53.6% (inactive); in assay [13], 40.2% (inactive); in assay [15] it was 70.4% (inactive); in assay [16], 64.3% (inactive); in [17], 22% (inactive).

On to `CCCCCCCCCCOC(=O)c1ccccc1C(=O)OCCCC`, for which the growth is 105% (inactive) in assay [1]; 81.9% (inactive) in [2]; 101% (inactive) in assay [19]; 90.4% (inactive) in [3]; 102% (inactive) in assay [6]; 119% (inactive) in [7]. Further, the growth in assay [8] was 111% (inactive); in assay [10], 81.3% (inactive); in [11], 108% (inactive); in assay [12], 109% (inactive); in assay [14], 121% (inactive); in [15], 103% (inactive). Further, the growth is 95.4% (inactive) in assay [16] and 100% (inactive) in assay [17].

For `CCN1C(=O)N(c2ccccc2)C2NN=c3s/c(=C4\C(=O)N(C(C)C)c5ccccc54)c(=O)n3C21` (stereo not drawn), the growth in assay [1] is 9.74% (active); in assay [18], 35.7% (inactive); in assay [19], 25.9% (inactive); in assay [3], 25.7% (inactive); in [5], 37.6% (inactive); in [6], 31.4% (inactive). Besides, the growth is 62.8% (inactive) in assay [7]; 48.8% (inactive) in [8]; 55.9% (inactive) in assay [20]; 38.7% (inactive) in assay [9]; 37.1% (inactive) in assay [12]; 49.1% (inactive) in assay [13]. The results for the growth in assay [15], in [16] and in assay [17] were 15.1% (inactive), 20.9% (inactive) and 14.6% (inactive), respectively.

With `O=C(CN1C=NC2C(N3CCOCC3)=NC=NC21)c1ccc(Br)cc1` (stereo not drawn), the growth in [1] is 107% (inactive); in assay [18], 97.2% (inactive); in assay [19], 99.8% (inactive); in [3], 95.5% (inactive); in [5], 93.1% (inactive); in assay [6], 97.3% (inactive). For the same compound, the growth is 111% (inactive) in assay [7]; 94.4% (inactive) in assay [8]; 97.6% (inactive) in assay [20]; 98.3% (inactive) in assay [9]; 78.6% (inactive) in assay [10]; 117% (inactive) in assay [11]. Besides, the growth in [12] was 103% (inactive); in assay [13], 85.4% (inactive); in assay [15], 105% (inactive); in assay [16], 105% (inactive); in assay [17], 104% (inactive).
